Compounds with a hit are over-represented: about 4.5% of the library has one in this group of screens.
BJeLR viability = MLPCN primary cell-based screen for lethality selective to Ras in HRASV12 cells. BJeLR (HRASV12) viability, CellTiter-Glo ATP luminescence, 48 h. inhibition, % (test concentration not listed). 0.17% of 300,000 active. AID 1554, 2009; in the data active means inhibition above about 50%
PrPC surface inh = inhibitors of human cell surface prion protein PrPC, primary screen, cell-based, TR-FRET | TR-FRET read-out | inhibition, % at 13.8 µM | AID 720596, 2013 | 0.43% of 370,000 active; in the data active means inhibition above about 24%
PrP 5UTR inh = inhibition of PrP 5' UTR reporter expression | cell-based PrP 5' UTR mRNA reporter, plate reader | inhibition, % (no concentration beside the values) | 0.35% of 340,000 active | AID 488862, 2010; in the data active means inhibition above about 52%
GDH-TPI counter = GDH-TPI coupling enzyme inhibitors, primary screen, artefact control for M. tuberculosis FBA inhibitor project, biochemical, absorbance, full deck | GDH-TPI coupled enzyme counterscreen, NADH absorbance | inhibition, % at 4.8 µM | 1.2% of 360,000 active; in the data active means inhibition above about 30%
PfHsp40 yeast = rescue of yeast from PfHsp40 toxicity, primary screen, S. cerevisiae, ATP luminescence; 0.68% of 340,000 active; growth rescue, % at 12.5 µM; S. cerevisiae expressing PfHsp40, growth rescue; in the data active means growth rescue above about 28%, passing the limit was not always enough;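 further: yeast W303a lacking pdr1 and pdr3 grown in galactose medium; growth measured after three days at 30 °C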
Mtb FBA inh = Mtb FBA enzyme inhibitors, primary screen, biochemical, fluorescence, strain H37Rv. Fructose-bisphosphate aldolase (Mycobacterium tuberculosis (strain ATCC 25618 / H37Rv)), …. purified M. tuberculosis FBA, fluorescence read-out. inhibition, % at 1 µM. 2.3% of 360,000 active; in the data active means inhibition above about 27%
Target sequence (P9WQA3 whole entry, looked up): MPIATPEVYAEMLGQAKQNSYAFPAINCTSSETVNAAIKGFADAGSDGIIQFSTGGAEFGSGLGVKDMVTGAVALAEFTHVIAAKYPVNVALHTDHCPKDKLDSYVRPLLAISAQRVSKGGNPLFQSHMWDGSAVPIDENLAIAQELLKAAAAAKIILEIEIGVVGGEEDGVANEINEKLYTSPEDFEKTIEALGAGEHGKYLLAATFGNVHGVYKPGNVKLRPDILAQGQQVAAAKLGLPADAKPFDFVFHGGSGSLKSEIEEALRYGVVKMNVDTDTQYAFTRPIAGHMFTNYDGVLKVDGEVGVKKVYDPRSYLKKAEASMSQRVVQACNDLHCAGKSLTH
PrP 5UTR single = prion 5' UTR mRNA inhibition, cherry-pick retest; cell-based prion protein 5' UTR reporter, plate reader; AID 504592, 2011; 48% of 1,100 active; shares compounds with PrP 5UTR inh; inhibition, % at 2.5 µM; in the data active means inhibition above about 54%
Of the large screens only hits and unclear results are named; the others gave an inactive call (follow-up assays come after a bar, where shown).

COc1cc([N+](=O)[O-])ccc1NC(=O)COC(=O)C=C(C)C	PrP 5UTR inh 61 | PrP 5UTR single inactive
O=C(c1ccccc1)N1CCN(C(=O)c2ccc3c(c2)OCCO3)CC1	PrP 5UTR inh 78 | PrP 5UTR single inactive
O=C(CCc1ccccc1)c1ccc2c(c1)OCCCO2	none
O=C(Nc1nc2ccccc2[nH]1)c1ccccc1F	BJeLR viability 85, PrP 5UTR inh 85 | PrP 5UTR single 85
O=C1C(=C2SCCCS2)CC/C1=C\c1ccc(F)cc1	PrP 5UTR inh 84 | PrP 5UTR single 84
O=C(NCCc1ccccc1)c1ccc2c(c1)OCCCO2	PrP 5UTR inh 92 | PrP 5UTR single 91
COc1ccc(-c2oc3ncnc(NCCN4CCOCC4)c3c2-c2ccc(OC)cc2)cc1	none (no result: PrPC surface inh)
COc1cccc(NC(=O)c2ccccc2)c1	none (no result: BJeLR viability)
CC(C)(C)CCN1C[C@@H]2C(CNC(=O)c3cc(Cl)cc(Cl)c3)[C@@H]2C1 (stereo not given in full)	none (no result: BJeLR viability, PrP 5UTR inh, GDH-TPI counter, PfHsp40 yeast, Mtb FBA inh)
O=C(CCCN=C1NS(=O)(=O)c2ccccc21)Nc1ccc(Cl)cc1	none (no result: BJeLR viability)
Cc1ccc(CNC(=O)CN2C(=O)CSc3ccc(S(=O)(=O)N4CCCCC4)cc32)cc1	none
O=C(CCCc1ccccc1)c1ccc2c(c1)OCCO2	PrP 5UTR inh 83 | PrP 5UTR single 89
CCN(CCO)c1ccc(N=Nc2cc(C)[nH]n2)cc1	PrP 5UTR inh 61 | PrP 5UTR single 62
CCOc1ccc(S(=O)(=O)Nc2cc(OC)ccc2OC)cc1	PrP 5UTR inh 60 | PrP 5UTR single 88
Cn1c(/C(C#N)=C(\O)c2cc(Cl)sc2Cl)nc2ccccc21	none
O=C(Nc1cccc(C(=O)O)c1)Nc1ccc2c(c1)OCO2	PrP 5UTR inh 84 | PrP 5UTR single 73
COc1cc(CC(=O)N(c2ccccc2)c2nc(C)cs2)cc(OC)c1OC	PrP 5UTR inh 61 | PrP 5UTR single inactive
CC[C@@H]1C/C=C\Cc2ccccc2[C@H](C(=O)C[C@@H](O)CC(C)=O)OC1=O	none (no result: BJeLR viability)
C=CCNc1oc(-c2ccc(-c3ccccc3)cc2)nc1C#N	none (no result: BJeLR viability, PrPC surface inh)
Cc1cc(NCCN2CCOCC2)n2nc(C)c(-c3ccccc3)c2n1	none
COC(=O)c1c(N)sc(C(=O)NCCc2ccccc2)c1C	PrP 5UTR inh 70 | PrP 5UTR single 64
Cc1cccc(C)c1NC(=O)COC(=O)c1cccnc1	none
CN(C)c1ccc(/C=C2/SC(=O)N(CCN=C3NS(=O)(=O)c4ccccc43)C2=O)cc1	none
O=C(Nc1ccc(N2CCCCC2)cc1)c1ccccn1	PrP 5UTR inh 93 (no result: PrPC surface inh) | PrP 5UTR single 90
Cc1cccc(N=C2NC(=O)C(CO)(CO)S2)c1	none
Cc1ccccc1NC(=O)Cc1nc(-c2ccc3ccccc3c2)cs1	none
O=C(N/N=C/c1ccncc1)c1ccccn1	none
CCOC(=O)c1cc(=O)nc(N)s1	none (no result: BJeLR viability, PrP 5UTR inh, PfHsp40 yeast)
O=C(COc1cc(Cl)c(Cl)cc1Cl)NCCN1CCOCC1	PrP 5UTR inh 55 | PrP 5UTR single inactive
COc1cccc(NC(=O)Nc2cccc(C(=O)O)c2)c1	PrP 5UTR inh 62 | PrP 5UTR single 63
CCc1ccc(C(=O)Nc2nc3ccccc3[nH]2)cc1	PrP 5UTR inh 63, PfHsp40 yeast inconclusive | PrP 5UTR single inconclusive
CCCNC(=O)Cn1nc(C(F)(F)F)cc1C	PrP 5UTR inh 58 | PrP 5UTR single inactive
COc1ccc2c(=O)cc(-c3ccccc3F)oc2c1	none

From PubChem BioAssay
